Results filed as inconclusive are left out. Activity calls are given as the source filed them. The calls were made as follows: active = hit-call score of the fitted dose curve at least 0.9, where 1 is the maximum; inconclusive = response in the unintended direction; inactive = score below 0.9.

Sequence of human CYP2C9, CYP2C9 (gene 1559) (P11712 whole entry, looked up): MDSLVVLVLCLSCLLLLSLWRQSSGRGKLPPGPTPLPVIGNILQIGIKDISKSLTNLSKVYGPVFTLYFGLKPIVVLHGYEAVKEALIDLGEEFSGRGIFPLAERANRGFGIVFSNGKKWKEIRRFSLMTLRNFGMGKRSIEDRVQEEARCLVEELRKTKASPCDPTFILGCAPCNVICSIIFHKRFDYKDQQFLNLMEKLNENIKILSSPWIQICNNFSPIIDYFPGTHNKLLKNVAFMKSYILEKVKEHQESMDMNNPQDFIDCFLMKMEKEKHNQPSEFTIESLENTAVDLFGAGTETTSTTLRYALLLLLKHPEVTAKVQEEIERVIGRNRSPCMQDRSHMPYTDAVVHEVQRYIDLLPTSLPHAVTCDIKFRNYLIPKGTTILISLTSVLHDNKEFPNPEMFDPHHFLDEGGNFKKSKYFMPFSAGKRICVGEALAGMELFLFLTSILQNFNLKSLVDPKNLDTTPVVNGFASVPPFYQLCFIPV

This assay has as its target human CYP2C9, CYP2C9 (gene 1559) (UniProt P11712). The experiment in a line: NVS_ADME_hCYP2C9: NovaScreen (NVS) CYP450-related Enzyme Activity (ADME) Assay for human CYP2C9 (AID 2283108). The protocol:
NVS_ADME_hCYP2C9 is a biochemical, single-readout assay that uses extracted gene-proteins from SF9 in a cell-free assay. Measurements were taken 0.75 hour after chemical dosing in a 96-well plate.NVS_ADME_hCYP2C9 is one of one assay component(s) measured or calculated from the NVS_ADME_hCYP2C9 assay. It is designed to make measurements of enzyme activity, a form of enzyme reporter, as detected with fluorescence intensity signals by Fluorescence technology.Data from the assay component NVS_ADME_hCYP2C9 was analyzed into 1 assay endpoint. This assay endpoint, NVS_ADME_hCYP2C9, was analyzed in the positive analysis fitting direction relative to Acetonitrile as the negative control and baseline of activity. Using a type of enzyme reporter, loss-of-signal activity can be used to understand changes in the enzymatic activity as they relate to the gene CYP2C9. Furthermore, this assay endpoint can be referred to as a primary readout, because this assay has produced multiple assay endpoints where this one serves a enzymatic activity function. To generalize the intended target to other relatable targets, this assay endpoint is annotated to the cyp intended target family, where the subfamily is xenobiotic metabolism.
Binding assays used specific radioligands (tritiated, iodinated) with non-radioactive competitive displacement ligands in agonist or antagonist protocols (as indicated) and various reference compounds and inhibitors to titrate specific binding to receptors and transporters. Most enzyme assays (CYPs, kinases, phosphatases, proteases, HDACs) used recombinant protein and specific substrates (fluorescence mostly, some colorimetric and radioactive) and inhibitors, followed by a biochemical separation of substrate and product. All assays for the biochemical HTS were initially run in duplicate at a single concentration (10 uM for CYP450 assays and 25 uM for all others). […] Each assay was run with positive and negative controls, and concurrent controls on every plate. The follow-up (secondary) screen tested active chemical-pairs in concentration series, as well as a few additional assays not tested in the primary screen, some selected negative inactives, and several cases re-run in the concentration series for confirmatory purposes.
On to `O=S(=O)(O)C(F)(F)C(F)(F)C(F)(F)C(F)(F)C(F)(F)C(F)(F)F`, for which the AC50 is 79.1 nM (active).

On to `NS(=O)(=O)C(F)(F)C(F)(F)C(F)(F)C(F)(F)C(F)(F)C(F)(F)C(F)(F)C(F)(F)F`, for which the AC50 is 1970 nM (active).

For the compound `CC(C)(O)C(=O)Nc1ccc([N+](=O)[O-])c(C(F)(F)F)c1`, the compound was classed as inactive. Consider `CCC(C)(c1ccc(O)cc1)c1ccc(O)cc1`, for which the AC50 was 6470 nM (active).

In the case of `CO/C=C(/C(=O)OC)c1ccccc1COc1cccc(C(F)(F)F)n1`, the AC50 is 6850 nM (active). On the same count and under the same terms, next, `CC(C)(c1ccccc1)c1ccc(O)cc1`: 10000 nM (active); `Nc1ccc(-c2ccc(N)cc2)cc1`: 10000 nM (active); `COc1ccc(O)c(C(C)(C)C)c1`: 10000 nM (active). Take `O=C(O)C(F)(F)C(F)(F)C(F)(F)C(F)(F)C(F)(F)C(F)(F)C(F)(F)C(F)(F)C(F)(F)F`: the AC50 was 1120 nM (active).

For `O=C(O)C(F)(F)C(F)(F)C(F)(F)C(F)(F)C(F)(F)C(F)(F)C(F)(F)C(F)(F)F`, the AC50 was 643 nM (active).

In the case of `Oc1ccc(C(c2ccc(O)cc2)(C(F)(F)F)C(F)(F)F)cc1`, the AC50 was 406 nM (active).

With `CCC(C)(CC)c1cc(NC(=O)c2c(OC)cccc2OC)on1`, the AC50 is 2790 nM (active).

(Values after PubChem BioAssay (EPA / NIEHS).)
